“And” between values parts separate entries of the source, which are not always exact repeats. Identical values can stand only once. Results filed as inconclusive are left out. A number with no mark means an inactive call. The source made the active and inactive calls. Calls come from the whole dose curve; as a rule, active = well fitted curve in the direction sought with a large enough effect; inconclusive = small, poorly fitted or top-dose-only effect, or another doubt; inactive = no such curve, though single readings can be large; an effect the other way counts as inactive or inconclusive.
Potency is the fitted concentration of half-maximal effect.

The first assay can be described thus: qHTS of pediatric cancer cell lines to identify multiple opportunities for drug repurposing: Primary screen for A673 cells (AID 1347092). For activity change, negative = cytotoxic: % is set by controls: 0 for no effect and ±100 for the full control effect. Note: nearly all actives have a fitted effect of over 45% in size. The note with it: A673 Ewing sarcoma viability, CellTiter-Glo ATP luminescence, 48 h; series mostly up to 46 µM; activity change, negative = cytotoxic: at the top concentration. In a few lines:
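48 h compound exposure, A673, 500-1,000 cells/well, 37 degrees C/5% CO2. MIPE: 11-point, 0.78 nM-46 µM; NPC: 8-point, 0.59 nM-46 µM (final). Readout CellTiter-Glo luminescence after 15 min RT.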
On the technique in general: Quantitative high-throughput screening tests each substance at several concentrations.
For `O=S(=O)(O)CCS`, the “activity change, negative = cytotoxic” value is 7.09%.
In the case of `CC(=O)Oc1ccccc1C(=O)Nc1ncc([N+](=O)[O-])s1`, the Potency was 42.9 µM (active).
With `COc1ccc2c(c1)c(CC(=O)OCC(=O)O)c(C)n2C(=O)c1ccc(Cl)cc1`, the Potency entry is “inactive”.
As to `Cc1ccnc2c1NC(=O)c1cccnc1N2C1CC1`, the “activity change, negative = cytotoxic” value is -0.58%.
On to `Cc1c(-c2ccc(O)cc2)n(Cc2ccc(OCCN3CCCCCC3)cc2)c2ccc(O)cc12`, for which the “activity change, negative = cytotoxic” value is -5.17%.
Turning to `C[C@@H](NCCCc1cccc(C(F)(F)F)c1)c1cccc2ccccc12`, the “activity change, negative = cytotoxic” value was -14.5%.
Turning to `NC(=O)c1cccc(N)c1`, the “activity change, negative = cytotoxic” value is -15.7%.
For `Cc1cccc(N(C)C(=S)Oc2ccc3ccccc3c2)c1`, the Potency result is “inactive”.
For `CN(Cc1cc(Br)cc(Br)c1N)C1CCCCC1`, the Potency result was “inactive”.
In the case of `CCCCS(=N)(=O)CCC(N)C(=O)O` (centres undefined), the Potency was 23.5 µM (active).

A further assay can be described thus: qHTS of pediatric cancer cell lines to identify multiple opportunities for drug repurposing: Primary screen for SK-N-MC cells (AID 1347093).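 For activity change, negative = cytotoxic: plate controls were DMSO neutral control for no effect and bortezomib for full effect.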 The note with it: SK-N-MC viability, CellTiter-Glo luminescence, 48 h; series mostly up to 46 µM; activity change, negative = cytotoxic: at the top concentration. In a few lines: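 Metabolically active cells were quantified by ATP-dependent luminescence (CellTiter-Glo, 15 min at room temperature) following 48 h treatment. Cells had been plated at 500-1,000 per well and settled for 5 h beforehand.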
Regarding `Cc1nnc(NS(=O)(=O)c2ccc(N)cc2)s1`, the Potency is 0.833 µM (active).
For `CCC(=O)O[C@]1(C(=O)SCF)[C@H](C)C[C@H]2[C@@H]3C[C@H](F)C4=CC(=O)C=C[C@]4(C)[C@@]3(F)[C@@H](O)C[C@@]21C`, the “activity change, negative = cytotoxic” value was -30%.
With `CC[C@H](C)C(=O)O[C@H]1C[C@@H](C)C=C2C=C[C@H](C)[C@H](CC[C@@H]3C[C@@H](O)CC(=O)O3)[C@H]21`, the “activity change, negative = cytotoxic” value is 10.5%.
In the case of `C[C@@H](CN1CC(=O)NC(=O)C1)N1CC(=O)NC(=O)C1`, the Potency is 23.7 µM (active) and 7.43 µM (active).
The same measure, in the same setting: the same measure for `CC(C)Cn1cnc2c(N)nc3ccccc3c21`: 16.6 µM (active).
On to `CC1CC2C3CCC4=CC(=O)C=C[C@]4(C)[C@@]3(F)[C@@H](O)C[C@]2(C)[C@@]1(O)C(=O)CO` (some centres undefined), for which the Potency was 13.2 µM (active).
On to `CNC1CCCN(c2c(F)cc3c(=O)c(C(=O)O)cn(C4CC4)c3c2OC)C1` (centres undefined), for which the “activity change, negative = cytotoxic” value was 68.4%.
For the compound `Nc1nc(N)c2nc(CNc3ccc(C(=O)NC(CCC(=O)O)C(=O)O)cc3)cnc2n1` (centres undefined), the Potency is 0.0166 µM (active).
In the case of `CC(C)NCC(O)c1ccc(NS(C)(=O)=O)cc1` (centres undefined), the Potency was 10.5 µM (active).
`N[C@@H](Cc1ccc(O)c(O)c1)C(=O)O`: the Potency was 18.7 µM (active).
Still for that read-out and setting: the same measure for `CCCCCCNC(=O)n1cc(F)c(=O)[nH]c1=O`: 16.6 µM (active).

Another assay is described as follows: qHTS of pediatric cancer cell lines to identify multiple opportunities for drug repurposing: Primary screen for BT-37 cells (AID 1347094).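 For activity change, negative = cytotoxic: plate controls were DMSO for no effect and bortezomib for full effect.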 The note with it: BT-37 viability, CellTiter-Glo luminescence, 48 h; series mostly up to 57.3 µM; activity change, negative = cytotoxic: at the top concentration. In a few lines: (§1)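 500-1,000 cells/well; 5 h pre-incubation 37 °C/5% CO2; compound pinned; 48 h; CellTiter-Glo, 15 min RT; luminescence. MIPE 11-pt from 0.78 nM, NPC 8-pt from 0.59 nM final. Bortezomib 2.3 µM final as positive control.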
For `O=S(=O)(O)CCS`, the Potency entry was “inactive”.
In the case of `CC(=O)Oc1ccccc1C(=O)Nc1ncc([N+](=O)[O-])s1`, the Potency is 28 µM (active) and 19.5 µM (active).
Regarding `CCC(C)(C)c1ccc(CC(C)CN2C[C@@H](C)O[C@@H](C)C2)cc1` (some centres undefined), the Potency result is “inactive”.
Consider `CC(C)(Sc1cc(C(C)(C)C)c(O)c(C(C)(C)C)c1)Sc1cc(C(C)(C)C)c(O)c(C(C)(C)C)c1`, for which the “activity change, negative = cytotoxic” value is -14.6%.
Take `COc1ccc2c(c1)c(CC(=O)OCC(=O)O)c(C)n2C(=O)c1ccc(Cl)cc1`: the Potency result is “inactive”.
With `Cc1ccnc2c1NC(=O)c1cccnc1N2C1CC1`, the Potency result was “inactive”.
Turning to `Cc1c(-c2ccc(O)cc2)n(Cc2ccc(OCCN3CCCCCC3)cc2)c2ccc(O)cc12`, the “activity change, negative = cytotoxic” value is 14.1%.
With `CCC(=O)O[C@]1(C(=O)SCF)[C@H](C)C[C@H]2[C@@H]3C[C@H](F)C4=CC(=O)C=C[C@]4(C)[C@@]3(F)[C@@H](O)C[C@@]21C`, the Potency result was “inactive”.
In the case of `C[C@@H](CN1CC(=O)NC(=O)C1)N1CC(=O)NC(=O)C1`, the Potency is 6.85 µM (active).
Regarding `O[C@@H](CNC[C@H](O)[C@H]1CCc2cc(F)ccc2O1)[C@@H]1CCc2cc(F)ccc2O1`, the Potency was 27.6 µM (active).
On to `C[C@@H](NCCCc1cccc(C(F)(F)F)c1)c1cccc2ccccc12`, for which the “activity change, negative = cytotoxic” value is -7.06%.
Still for that read-out and setting: the same measure for `NC(=O)c1cccc(N)c1`: 9.17%.
`Clc1ccccc1CN1CCc2sccc2C1`: the Potency is 1.53 µM (active).
Still for that read-out and setting: the same measure for `O=C(O)c1ccc(-n2nc(-c3ccccc3O)nc2-c2ccccc2O)cc1`: 24.6 µM (active).
In the case of `CC1CC2C3CCC4=CC(=O)C=C[C@]4(C)[C@@]3(F)[C@@H](O)C[C@]2(C)[C@@]1(O)C(=O)CO` (some centres undefined), the “activity change, negative = cytotoxic” value is 2.05%.
On to `O=c1cc(O)c(Cl)c[nH]1`, for which the “activity change, negative = cytotoxic” value is 2.26%.
Take `COc1cnc(NS(=O)(=O)c2ccc(N)cc2)nc1`: the “activity change, negative = cytotoxic” value is 10.3%.
As to `O=C(O)C1CCCN(CCC=C(c2ccccc2)c2ccccc2)C1` (centres undefined), the “activity change, negative = cytotoxic” value was 6.78%.
On to `COc1cc2ncnc(Nc3cccc(Cl)c3)c2cc1OC`, for which the Potency was 21.7 µM (active).
For `Cc1cccc(N(C)C(=S)Oc2ccc3ccccc3c2)c1`, the Potency entry is “inactive”.
As for `CN(Cc1cc(Br)cc(Br)c1N)C1CCCCC1`, the Potency entry was “inactive”.
In the case of `CNC1CCCN(c2c(F)cc3c(=O)c(C(=O)O)cn(C4CC4)c3c2OC)C1` (centres undefined), the “activity change, negative = cytotoxic” value was 4.79%.
As to `OCc1ccc(-c2nn(Cc3ccccc3)c3ccccc23)o1`, the “activity change, negative = cytotoxic” value was -16.9%.
As to `Nc1nc(N)c2nc(CNc3ccc(C(=O)NC(CCC(=O)O)C(=O)O)cc3)cnc2n1` (centres undefined), the Potency is 0.0485 µM (active).
On to `CC(C)NCC(O)c1ccc(NS(C)(=O)=O)cc1` (centres undefined), for which the “activity change, negative = cytotoxic” value is 11.5%.
In the case of `N[C@@H](Cc1ccc(O)c(O)c1)C(=O)O`, the “activity change, negative = cytotoxic” value was 5.41%.
Regarding `CCCCS(=N)(=O)CCC(N)C(=O)O` (centres undefined), the “activity change, negative = cytotoxic” value is 8.03%.

A short description of the next assay: qHTS of pediatric cancer cell lines to identify multiple opportunities for drug repurposing: Primary screen for NB-EBc1 cells (AID 1347095).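 For activity change, negative = cytotoxic: plate controls were DMSO neutral control for no effect and bortezomib for full effect.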 Conditions: NB-EBc1 neuroblastoma viability, CellTiter-Glo luminescence, 48 h; series mostly up to 46 µM; activity change, negative = cytotoxic: at the top concentration. In a few lines: as §1
For the compound `O=S(=O)(O)CCS`, the Potency entry was “inactive”.
The same measure, in the same setting: the same measure for `CC(=O)Oc1ccccc1C(=O)Nc1ncc([N+](=O)[O-])s1`: 10.8 µM (active) and 15 µM (active); for `CCC(C)(C)c1ccc(CC(C)CN2C[C@@H](C)O[C@@H](C)C2)cc1` (some centres undefined): “inactive”.
Still for that read-out and setting: the same measure for `COc1cc2c(Nc3ccc(Br)cc3F)ncnc2cc1OCC1CCN(C)CC1`: “inactive”; for `CC(C)(Sc1cc(C(C)(C)C)c(O)c(C(C)(C)C)c1)Sc1cc(C(C)(C)C)c(O)c(C(C)(C)C)c1`: “inactive”.
With `COc1ccc2c(c1)c(CC(=O)OCC(=O)O)c(C)n2C(=O)c1ccc(Cl)cc1`, the Potency entry is “inactive”.
On to `Cc1ccnc2c1NC(=O)c1cccnc1N2C1CC1`, for which the Potency result is “inactive”.
Regarding `CCC(=O)O[C@]1(C(=O)SCF)[C@H](C)C[C@H]2[C@@H]3C[C@H](F)C4=CC(=O)C=C[C@]4(C)[C@@]3(F)[C@@H](O)C[C@@]21C`, the “activity change, negative = cytotoxic” value is -2.04%.
Consider `C[C@@H](CN1CC(=O)NC(=O)C1)N1CC(=O)NC(=O)C1`, for which the Potency is 3.72 µM (active).
`O[C@@H](CNC[C@H](O)[C@H]1CCc2cc(F)ccc2O1)[C@@H]1CCc2cc(F)ccc2O1`: the Potency was 21.1 µM (active).
As for `C[C@@H](NCCCc1cccc(C(F)(F)F)c1)c1cccc2ccccc12`, the “activity change, negative = cytotoxic” value was -4.95%.
With `NC(=O)c1cccc(N)c1`, the “activity change, negative = cytotoxic” value was 1.63%.
Consider `Clc1ccccc1CN1CCc2sccc2C1`, for which the “activity change, negative = cytotoxic” value is -7.23%.
For `O=C(O)c1ccc(-n2nc(-c3ccccc3O)nc2-c2ccccc2O)cc1`, the Potency was 8.33 µM (active).
As to `CC1CC2C3CCC4=CC(=O)C=C[C@]4(C)[C@@]3(F)[C@@H](O)C[C@]2(C)[C@@]1(O)C(=O)CO` (some centres undefined), the “activity change, negative = cytotoxic” value is 11%.
Regarding `O=c1cc(O)c(Cl)c[nH]1`, the “activity change, negative = cytotoxic” value is 15.8%.
`COc1cnc(NS(=O)(=O)c2ccc(N)cc2)nc1`: the “activity change, negative = cytotoxic” value was 14.4%.
On to `O=C(O)C1CCCN(CCC=C(c2ccccc2)c2ccccc2)C1` (centres undefined), for which the “activity change, negative = cytotoxic” value was 20.1%.
For `Cc1cccc(N(C)C(=S)Oc2ccc3ccccc3c2)c1`, the “activity change, negative = cytotoxic” value was -3.33%.
As for `CC(C(=O)O)c1ccc2c(c1)CC(=O)c1ccccc1S2` (centres undefined), the Potency result is “inactive”.
With `CNC1CCCN(c2c(F)cc3c(=O)c(C(=O)O)cn(C4CC4)c3c2OC)C1` (centres undefined), the Potency entry is “inactive”.
For `OCc1ccc(-c2nn(Cc3ccccc3)c3ccccc23)o1`, the “activity change, negative = cytotoxic” value is 4.84%.
Take `CC(C)NCC(O)c1ccc(NS(C)(=O)=O)cc1` (centres undefined): the “activity change, negative = cytotoxic” value is 40.7%.
On to `N[C@@H](Cc1ccc(O)c(O)c1)C(=O)O`, for which the “activity change, negative = cytotoxic” value was 0.239%.
The same measure, in the same setting: the same measure for `CCCCS(=N)(=O)CCC(N)C(=O)O` (centres undefined): 16.4%.
On to `CCCCCCNC(=O)n1cc(F)c(=O)[nH]c1=O`, for which the Potency was 2.99 µM (active) and 4.18 µM (active).

The values are drawn from PubChem BioAssay (NCATS).
